According to PubChem BioAssay (Tox21):
Values joined by “and” are separate entries in the source; they are usually repeats but may differ in a detail not shown here. Identical values can stand only once. Results filed as inconclusive are left out. Some compounds were tested as several samples or in several runs, with calls that do not always agree. Active and inactive are the calls of the source. Unless noted, calls come from the whole dose curve; as a rule, active = well fitted curve in the direction sought with a large enough effect in the repeat runs; inconclusive = weak or mixed curves; inactive = no such curve, though single readings can be large; an effect the other way counts as inactive or inconclusive.

Tests used:
[1] = qHTS assay to identify small molecule antagonists of the retinoid acid receptor (RAR) signaling pathway - cell viability counter screen (AID 1159551); note: nearly all actives have a fitted effect of over 35% in size; note: potency is the fitted concentration of half-maximal effect
Procedure, shortened: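 Retinol-stimulated (1 uM final) C3RL4 cells, compound 6 h, 37 C; readout CellTiter-Glo luminescence (ATP) after 30 min RT incubation.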

[2] = qHTS assay to identify small molecule antagonists of the retinoic acid receptor (RAR) signaling pathway (AID 1159552; note: nearly all actives have a fitted effect of over 50% in size; note: potency is the fitted concentration of half-maximal effect)
Procedure, shortened: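 Luminescence from a RARE luciferase reporter in C3RL4 cells served as read-out. Cells received compounds together with 1 uM final retinol and incubated 6 hr at 37 C before detection reagent was added for 30 min at room temperature.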

[3] = qHTS assay to identify small molecule agonists of the retinoic acid receptor (RAR) signaling pathway (AID 1159553); note: potency is the fitted concentration of half-maximal effect
Procedure, shortened: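 Reporter readout comes from luciferase under RARE control in C3RL4 cells; compound exposure lasts 6 hr at 37 C in 5% CO2, and luminescence is recorded following a 30 min room-temperature incubation with reagent.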

[4] = qHTS assay to identify small molecule antagonists of the estrogen related receptor (ERR) signaling pathway from Tox21 library - cell viability counter screen (AID 1224834); note: nearly all actives have a fitted effect of over 30% in size; note: potency is the fitted concentration of half-maximal effect
Procedure, shortened: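 After 17.5 h of compound exposure at 37 C, ERR cells are incubated with CellTiter-Fluor for 30 min and fluorescence intensity serves as the viability measure.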

[5] = biological target: Luciferin 4-monooxygenase (Photinus pyralis) (UniProt P08659); test: qHTS assay to identify small molecule inhibitors of firefly luciferase (AID 1224835); note: nearly all actives have a fitted effect of over 25% in size; note: potency is the fitted concentration of half-maximal effect
Chain of Luciferin 4-monooxygenase (Photinus pyralis) (P08659 whole entry, looked up): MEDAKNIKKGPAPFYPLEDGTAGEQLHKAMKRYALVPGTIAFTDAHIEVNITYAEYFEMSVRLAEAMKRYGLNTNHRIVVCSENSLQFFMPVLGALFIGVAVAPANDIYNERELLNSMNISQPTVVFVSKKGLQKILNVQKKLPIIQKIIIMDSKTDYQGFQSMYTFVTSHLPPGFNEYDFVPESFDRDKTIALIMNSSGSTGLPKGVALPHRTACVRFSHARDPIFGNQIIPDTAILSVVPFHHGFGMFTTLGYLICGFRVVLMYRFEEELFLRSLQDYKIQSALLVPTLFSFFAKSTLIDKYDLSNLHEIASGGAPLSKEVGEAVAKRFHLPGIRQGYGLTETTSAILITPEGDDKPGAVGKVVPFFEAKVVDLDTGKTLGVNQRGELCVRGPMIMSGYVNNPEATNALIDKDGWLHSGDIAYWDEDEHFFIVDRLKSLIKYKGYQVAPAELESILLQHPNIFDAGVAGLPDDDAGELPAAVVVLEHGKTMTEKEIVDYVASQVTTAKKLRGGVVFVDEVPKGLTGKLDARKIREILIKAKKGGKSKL
Procedure, shortened: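 Quantitative HTS format; KM concentrations of both substrates. Purified P. pyralis FLuc activity quantified from luminescence images.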

[6] = qHTS assay to identify small molecule agonists of the constitutive androstane receptor (CAR) signaling pathway - cell viability counter screen (AID 1224836); note: nearly all actives have a fitted effect of over 45% in size; note: potency is the fitted concentration of half-maximal effect
Procedure, shortened: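 Viability read-out: CellTiter-Fluor fluorescence after 23 h compound exposure at 37 C/5% CO2 in double-stable HepG2-CYP2B6-hCAR cells, with PK11195 present at 0.75 uM final; compounds tested in 15-point titration.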

[7] = qHTS assay to identify small molecule antagonists of the constitutive androstane receptor (CAR) signaling pathway - cell viability counter screen (AID 1224837); note: nearly all actives have a fitted effect of over 45% in size; note: potency is the fitted concentration of half-maximal effect
Procedure, shortened: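 Counter screen run in HepG2-CYP2B6-hCAR cells: 4 hr settle, compound titration (15 concentrations) with 50 nM CITCO, 23 hr at 37 C/5% CO2, CellTiter-Fluor fluorescence.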

[8] = biological target: Nuclear receptor subfamily 1 group I member 3 (Homo sapiens) (UniProt Q14994); test: qHTS assay to identify small molecule antagonists of the constitutive androstane receptor (CAR) signaling pathway (AID 1224838);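 note: HepG2 cells stably expressing hCAR with CYP2B6 luciferase reporter stimulated by CITCO; nearly all actives have a fitted effect of over 40% in size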; note: potency is the fitted concentration of half-maximal effect
Chain of Nuclear receptor subfamily 1 group I member 3 (Homo sapiens) (Q14994 whole entry, looked up): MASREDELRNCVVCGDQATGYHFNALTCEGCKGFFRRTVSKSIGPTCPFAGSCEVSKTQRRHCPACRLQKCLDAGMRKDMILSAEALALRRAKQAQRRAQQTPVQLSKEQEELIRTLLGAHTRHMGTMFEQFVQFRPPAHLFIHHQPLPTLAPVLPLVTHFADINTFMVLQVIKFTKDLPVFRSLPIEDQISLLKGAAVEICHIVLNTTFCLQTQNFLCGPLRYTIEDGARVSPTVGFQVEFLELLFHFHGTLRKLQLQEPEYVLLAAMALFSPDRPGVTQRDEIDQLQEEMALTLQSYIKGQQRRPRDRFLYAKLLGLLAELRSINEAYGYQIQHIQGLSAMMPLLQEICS
Procedure, shortened: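 Cell line: HepG2 double-stable for hCAR and CYP2B6-2.2kb reporter. Agonist: CITCO, 50 nM final. Compounds: 15 concentrations, 24 h, 37 C. Detection: ONE-Glo luminescence.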

[9] = biological target: Nuclear receptor subfamily 1 group I member 3 (Homo sapiens) (UniProt Q14994); test: qHTS assay to identify small molecule agonists of the constitutive androstane receptor (CAR) signaling pathway (AID 1224839); note: nearly all actives have a fitted effect of over 15% in size; note: potency is the fitted concentration of half-maximal effect
Procedure, shortened: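 Luminescence read-out (ONE-Glo, 30 min, room temperature) from double-stable HepG2-CYP2B6-hCAR cells exposed 24 h to 15-point compound series in presence of 0.75 uM PK11195 final.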

[10] = qHTS assay to identify small molecule antagonists of the estrogen related receptor signaling pathway with the pleiotropic PPARgamma coactivator (PGC) from Tox21 10K library - cell viability counter screen (AID 1224840; active = well fitted cell-killing curve with a large enough effect in the repeat runs, not every such curve was filed as active; note: nearly all actives have a fitted effect of over 40% in size; note: potency is the fitted concentration of half-maximal effect)
Procedure, shortened: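 Following seeding of 2,000 PGC/ERR cells/well and 6 hours' incubation, test compounds were delivered in DMSO. The plates then sat 17.5 hours at 37 C before a fluorogenic live-cell protease reagent (CellTiter-Fluor) was read after 30 min.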

[11] = qHTS assay to identify small molecule antagonists of the estrogen related receptor signaling pathway with the pleiotropic PPARgamma coactivator (PGC) from Tox21 10K library (AID 1224841; call rule not given here; note: actives are mostly falling curves and most rising ones were filed inactive; nearly all actives have a fitted effect of over 50% in size; note: potency is the fitted concentration of half-maximal effect)
Procedure, shortened: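 qHTS antagonist format: PGC/ERR cells, 2k/well, compound in DMSO by pin transfer after 6 h attachment, 18 h treatment at 37 C, One-Glo luminescence read at 30 min.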

[12] = qHTS assay to identify small molecule agonists of the estrogen related receptor signaling pathway with the pleiotropic PPARgamma coactivator (PGC) from Tox21 10K library (AID 1224842); note: nearly all actives have a fitted effect of over 15% in size; note: potency is the fitted concentration of half-maximal effect
Procedure, shortened: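 PGC/ERR reporter cells (NTP line) were seeded 2,000 per well, rested 6 h at 37 C/5% CO2, then pin-dosed with compounds in DMSO for 18 h at 37 C; luciferase read by One-Glo luminescence after 30 min at room temperature.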

[13] = biological target: Thyrotropin receptor (Homo sapiens) (UniProt P16473); test: qHTS assay to identify small molecule agonists of the thyroid stimulating hormone receptor (TSHR) signaling pathway (AID 1224843; calls by dose curve; note: nearly all actives have a fitted effect of over 45% in size)
Chain of Thyrotropin receptor (Homo sapiens) (P16473 whole entry, looked up): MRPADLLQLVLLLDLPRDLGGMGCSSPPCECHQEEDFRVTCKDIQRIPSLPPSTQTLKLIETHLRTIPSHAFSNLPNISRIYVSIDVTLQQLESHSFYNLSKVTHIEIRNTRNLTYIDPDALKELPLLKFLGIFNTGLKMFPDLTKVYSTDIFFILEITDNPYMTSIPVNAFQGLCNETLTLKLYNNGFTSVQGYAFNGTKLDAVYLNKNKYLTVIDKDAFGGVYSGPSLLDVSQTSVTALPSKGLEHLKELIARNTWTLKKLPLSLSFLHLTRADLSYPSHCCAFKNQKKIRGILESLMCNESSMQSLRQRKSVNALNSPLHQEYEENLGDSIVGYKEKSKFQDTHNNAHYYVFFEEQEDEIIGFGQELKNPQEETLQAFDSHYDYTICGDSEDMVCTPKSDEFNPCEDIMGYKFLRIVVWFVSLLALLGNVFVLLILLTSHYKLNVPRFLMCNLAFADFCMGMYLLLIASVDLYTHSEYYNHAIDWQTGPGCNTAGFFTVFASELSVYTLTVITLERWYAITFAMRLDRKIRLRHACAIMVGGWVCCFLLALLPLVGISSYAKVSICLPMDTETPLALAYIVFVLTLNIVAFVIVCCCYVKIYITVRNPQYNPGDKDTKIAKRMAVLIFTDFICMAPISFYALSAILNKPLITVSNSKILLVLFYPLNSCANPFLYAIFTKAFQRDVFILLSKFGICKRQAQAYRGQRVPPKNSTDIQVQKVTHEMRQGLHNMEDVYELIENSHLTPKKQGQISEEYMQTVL
Procedure, shortened: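 TSHR-expressing HEK293 cells (800 per well) were exposed to compounds for 30 min at room temperature. cAMP was then detected by HTRF competition with cAMP-d2 and anti-cAMP cryptate, read after 1 h at room temperature. Fifteen concentrations, triplicate.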

[14] = qHTS assay to identify small molecule antagonists of the estrogen related receptor (ERR) signaling pathway - cell viability counter screen (AID 1224818); note: potency is the fitted concentration of half-maximal effect
Procedure, shortened: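 After a 6 h pre-incubation, ERR cells were dosed by pin tool with compounds, positive/negative controls or DMSO alone. Following 17.5 h at 37 C and 30 min with CellTiter-Fluor, fluorescence was recorded.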

[15] = qHTS assay to identify small molecule antagonists of the estrogen related receptor (ERR) signaling pathway (AID 1224819; note: potency is the fitted concentration of half-maximal effect; nearly all actives have a fitted effect of over 50% in size)
Procedure, shortened: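 Luminescence readout (One-Glo, 30 min, RT) of ERR cell line after 18 h compound exposure at 37 C; cells seeded 2,000/well, pre-incubated 6 h, compounds pinned from DMSO stocks.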

[16] = qHTS assay to identify small molecule agonists of the estrogen related receptor (ERR) signaling pathway (AID 1224820)
Procedure, shortened: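 ERR reporter cells (NTP line) plated 2,000/well, incubated 6 h at 37 C/5% CO2, then pinned with compounds in DMSO and held 18 h at 37 C. One-Glo added; luminescence read after 30 min at room temperature.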

[17] = test system: estrogen-related receptor alpha (ERRalpha) with PGC-1alpha coactivator, human; test: qHTS assay to identify small molecule antagonists of the estrogen related receptor signaling pathway with the pleiotropic PPARgamma coactivator (PGC) (AID 1224821; calls by dose curve;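 note: series mostly up to about 46 µM; lower luminescence signal means antagonism of PGC/ERR signalling; nearly all actives have a fitted effect of over 50% in size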)
Procedure, shortened: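 Cells engineered for PGC/ERR signalling (line from NTP) were plated 6 h at 37 C/5% CO2, then exposed to DMSO-dissolved compound for 18 h at 37 C. Luciferase activity was read by One-Glo luminescence after 30 min at room temperature.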

[18] = qHTS assay to identify small molecule antagonists of the estrogen related receptor signaling pathway with the pleiotropic PPARgamma coactivator (PGC) cell viability counter screen (AID 1224822; note: potency is the fitted concentration of half-maximal effect)
Procedure, shortened: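 PGC/ERR cells were plated at 2,000 per well and allowed 6 h to settle before compound addition. Following 17.5 h at 37 C, CellTiter-Fluor reagent was added and fluorescence was read 30 min later.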

[19] = qHTS assay to identify small molecule agonists of the estrogen related receptor signaling pathway with the pleiotropic PPARgamma coactivator (PGC) (AID 1224823)
Procedure, shortened: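 PGC/ERR reporter cells were seeded, rested 6 h at 37 C/5% CO2, then exposed to compounds in DMSO by pin transfer for 18 h at 37 C. Luciferase activity was read as luminescence after One-Glo reagent and 30 min at room temperature.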

Measured: Potency

CC(C)(C)c1ccccc1
not listed: [14] | [15] | [16] | [17] | [18] | [19]
inactive: all other assays above

CN(C)c1ccc2nc3ccc(=[N+](C)C)cc-3sc2c1
active: [1] 13.1 µM and 30.6 µM and 23.7 µM | [3] 2.94 µM and 1.37 µM and 1.68 µM | [4] 4.16 µM and 6.11 µM and 5.96 µM | [5] 15.3 µM and 20 µM and 17.4 µM | [7] 27.3 µM and 11.9 µM | [10] 2.62 µM and 7.7 µM | [11] 1.86 µM and 1.93 µM and 2.66 µM
inactive: [8] | [12]

CC(C)(O)CCC(C)(C)O
inactive: [1] | [2] | [3] | [4] | [5] | [7] | [8] | [10] | [11] | [12]

O=Nc1ccc(Nc2ccccc2)cc1
inactive: [6] | [7] | [8]
active: [4] 19.4 µM and 24.3 µM | [5] 35.8 µM and 39.9 µM | [9] 17.2 µM | [10] 15.4 µM and 19.3 µM | [12] 9.69 µM

CCOc1ccccc1C(N)=O
inactive: [1] | [4] | [5] | [6] | [7] | [8] | [9] | [10] | [13]

Nc1ccc2cc3ccccc3cc2c1
inactive: [1] | [2] | [4] | [8] | [10] | [13]
active: [3] 5.54 µM and 34.4 µM | [5] 20.4 µM and 17.8 µM | [9] 27.8 µM and 48.6 µM

Cc1c(O)cccc1C(=O)N[C@@H](CSc1ccccc1)[C@H](O)CN1C[C@H]2CCCC[C@H]2C[C@H]1C(=O)NC(C)(C)C
active: [14] 10.6 µM | [15] 19.6 µM | [18] 10.6 µM | [4] 8.41 µM and 11.9 µM | [6] 26.6 µM and 23.7 µM | [7] 26.6 µM and 11.9 µM | [8] 59.5 µM and 26.6 µM | [10] 9.43 µM
inactive: [1] | [16] | [17] | [19] | [5] | [12] | [13]

Cc1cc(C2(c3cc(C)c(O)cc3C)OS(=O)(=O)c3ccccc32)c(C)cc1O
active: [4] 21.7 µM and 24.3 µM | [5] 35.6 µM | [6] 24.3 µM and 27.3 µM | [7] 24.3 µM and 19.3 µM | [10] 19.3 µM
34.4 µM (active) and inactive: [11]
inactive: [1] | [8] | [9] | [12]

CCn1c2ccccc2c2cc(N)ccc21
inactive: [1] | [4] | [6] | [7] | [8] | [10] | [12] | [13]
active: [9] 10.8 µM and 15.4 µM and 30.6 µM

Oc1ccc(Cl)cc1Cc1cc(Cl)ccc1O
inactive: [3] | [5] | [7] | [9] | [13]
active: [2] 31.2 µM and 27.3 µM | [4] 44.1 µM and 61.1 µM and 29.8 µM | [10] 24.8 µM

COC(=O)/C=C/c1ccccc1
inactive: [1] | [2] | [3] | [4] | [7] | [8] | [9] | [10]

O
inactive: [1] | [4] | [7] | [10]

COc1ccc(COC(C)=O)cc1
not listed: [14] | [15] | [16] | [17] | [18] | [19]
inactive: all other assays above

CCCCCCCCCCCCCC[P+](CCCC)(CCCC)CCCC
inactive: [13]
active: [1] 43 µM and 43.3 µM | [2] 9.63 µM and 9.69 µM | [4] 21.6 µM and 27.3 µM | [6] 19.2 µM and 24.3 µM | [7] 17.1 µM and 27.3 µM | [8] 12.1 µM and 15.4 µM | [10] 21.6 µM and 27.3 µM

CCCCC(CC)COC(=O)CC(C(=O)OCC(CC)CCCC)S(=O)(=O)O (stereo unspecified)
inactive: [2] | [3] | [5] | [6] | [7] | [8] | [9] | [10]
